In the library only some 8.9% were active in any assay of this set; here they are far more common.
D3 antag: blocks the human D3 dopamine receptor; P35462; D3R cells, DiscoveRx beta-arrestin luminescence, antagonist mode; stronger effect = lower value; max response, negative = inhibition, %; 360,000 compounds, 2.5% hits; AID 652054; in the data active means max response below about -50%; inconclusive means no clear call, values can overlap the other calls; further: on the % scale 0 is the no-effect control and ±100 the full control effect
Target sequence (P35462 whole entry, looked up): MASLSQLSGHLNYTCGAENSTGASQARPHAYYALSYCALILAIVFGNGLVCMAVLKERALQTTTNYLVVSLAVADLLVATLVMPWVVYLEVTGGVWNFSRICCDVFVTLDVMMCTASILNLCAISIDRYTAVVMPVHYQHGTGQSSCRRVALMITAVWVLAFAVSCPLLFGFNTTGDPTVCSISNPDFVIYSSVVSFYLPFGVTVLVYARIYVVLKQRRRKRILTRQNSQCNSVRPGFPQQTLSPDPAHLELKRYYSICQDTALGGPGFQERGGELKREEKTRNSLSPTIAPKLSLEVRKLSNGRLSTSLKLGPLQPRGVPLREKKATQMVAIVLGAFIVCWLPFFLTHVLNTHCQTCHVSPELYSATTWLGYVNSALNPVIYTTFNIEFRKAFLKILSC
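Cells expressing the human receptor were seeded at 1500 cells/well, incubated overnight at 37 degrees C in 5% CO2, then exposed to library compounds with dopamine controls for 90 minutes at 37 degrees C before luminescent detection.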
D3 ag: agonists of human D3 dopamine receptor; max activation, %; 410,000 compounds, 0.58% hits; P35462; D3R DiscoveRx beta-arrestin cells, luminescence, 90 min; in the data active means max activation above about 30%; further: 0% is about no effect
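Agonist mode: compounds and dopamine controls were applied to plated cells for 90 min at 37 degrees C after an overnight attachment at 1500 cells/well. Luminescent read-out followed 30 - 60 minutes at room temperature with DiscoveRx detection reagent.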
KB-V1 MDR tox: kills drug-selected multidrug resistant KB-V1 cells. KB-V1 MDR cells viability, CellTiter-Glo, 72 h. Potency, µM (doses to about 46.1 µM), actives largely listed as cytotoxic. 400,000 compounds, 3.4% hits; further: potency means the concentration at half of the fitted maximal effect; on the % scale 0 is the no-effect control and ±100 the full control effect; nearly all actives have a fitted effect of over 60% in size
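KB-V1, DMEM (no phenol red) + 10% FBS; cpd pin-transferred, titration series; 72 h, 37 degrees C; CellTiter-Glo, luminescence. Data normalized, curve-fit.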
KB-3-1 tox: KB-3-1 parental cell cytotoxicity; KB-3-1 viability, CellTiter-Glo ATP luminescence, 72 h; Potency, µM (highest dose often 46.1 µM), hits mostly cytotoxic; 400,000 compounds, 1.4% hits; further: potency means the concentration at half of the fitted maximal effect; on the % scale 0 is the no-effect control and ±100 the full control effect; nearly all actives have a fitted effect of over 60% in size
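KB-3-1 cells, DMEM (no phenol red) + 10% FBS; compound by pin transfer, 72 h, 37 °C. Readout: CellTiter-Glo luminescence after 10 min. Data normalized, curve-fitted.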
MCF10A rerep: DNA re-replication induction in MCF 10a cells | MCF 10A DNA re-replication, Hoechst nuclear intensity, 48 h | Potency, µM (highest dose often 46.1 µM), for inactives: top-dose activity, positive = re-replication, actives largely listed as activators | 350,000 compounds, 2.9% hits; further: potency means the concentration at half of the fitted maximal effect; % of control where 0% means no effect; nearly all actives have a fitted effect of over 50% in size
SW480 rereplic: induces DNA re-replication in SW480 colon adenocarcinoma cells; SW480 DNA re-replication, Hoechst DNA content imaging, 48 h; Potency, µM (highest dose often 46.1 µM), for the others: top-dose re-replication activation, usual class: activators; 340,000 compounds, 1.8% hits; AID 624297; further: potency means the concentration at half of the fitted maximal effect; % of control where 0% means no effect; nearly all actives have a fitted effect of over 55% in size
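Hoechst fluorescence of nuclei (405 nm excitation, 500-530 nm emission) measured by plate-scanning imager after 48 hr compound exposure at 37 C; re-replication scored as increased number of nuclei with elevated intensity.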
* hit, by the source's call; i = inactive; ? = inconclusive; nt = not tested or not shown; ! = repeats disagree; [ ] = another dose, or the depositor's remark. Unless noted, the call rests on the fitted dose curve; in most records, active means well fitted curve in the direction sought with a large enough effect; inconclusive means small, poorly fitted or top-dose-only effect, or another doubt; inactive means no such curve, though single readings can be large; an effect the other way counts as inactive or inconclusive.

SMILES	D3 antag	D3 ag	KB-V1 MDR tox	KB-3-1 tox	MCF10A rerep	SW480 rereplic
COc1ccccc1CNS(=O)(=O)CCNC1CCCCC1	-73*	-25	i	i	1%	-8%
COc1ccc(NC(=O)c2ccc(C)cc2)c(OC)c1	-28	-7	?	i	20%	-3%
c1ccc(-c2ccc(-c3csc4ncnc(Sc5nnnn5-c5ccccc5)c34)cc2)cc1	nt	nt	i	i	nt	nt
COc1ccc(CC(=O)Nc2nncs2)cc1OC	-5	-4	i	i	-8%	8.2µM*
O=C(/C=C/c1ccco1)NC(=S)Nc1cccc(-c2nc3ccccc3s2)c1	-17	-5	6.5µM*	8.2µM*	5.8µM*	?
COc1ccc(C(=O)NCC(c2cccnc2)N2CCc3ccccc32)cc1OC (stereo unspecified)	nt	2	i	i	nt	nt
CN(C)c1ccc(C2C3=C(CCCC3=O)OC3=C2C(=O)CCC3)cc1	-55*	0	i	i	7%	3%
COc1cccc(CNC(=O)c2nnc(Cc3ccc(Cl)cc3)o2)c1	nt	0	i	i	nt	nt
CCc1ccc(C(=O)NN(C(=O)c2ccc(CC)cc2)C(C)(C)C)cc1	2	-4	7.3µM*	?	-46%	?
CC(C)(C)OC(=O)N1CCC(NC(=O)c2[nH]cnc2C(=O)Nc2cccc(Cl)c2)CC1	0	66*	?	i	-11%	1%
Cc1cc(Nc2cccc([N+](=O)[O-])c2)c2ccccc2n1	10	4	?	i	?	-27%
CCCCn1c(/N=C/c2ccccc2NS(=O)(=O)c2ccc(C)cc2)nc2ccccc21	18	-15	?	i	?	-1%
Cc1cccc(NC(=O)C2(c3cccs3)CCOCC2)n1	-12	2	16µM*	i	-3%	-54%
COc1ccc(-n2c(SCc3nnc(-c4ccccc4)o3)nnc2-c2ccccc2)cc1	8	1	2.3µM*	i	17%	-15%
O=C(c1ccc(C(=O)N2CCCc3ccccc32)s1)N1CCCc2ccccc21	12	16	i	?	17%	-8%
CCN(CC(=O)Nc1cccc(F)c1)Cc1nc2ccccc2c(=O)[nH]1	0	2	i	i	7%	-3%
Cc1ccc2cc3c(nc2c1)N(Cc1ccco1)CC3	-56*	1	i	i	8%	-1%
O=C(Nc1ccc2oc(-c3ccncc3)nc2c1)c1c(F)c(F)c(F)c(F)c1F	-66*	-16	i	i	-31%	4%
CC1=C(C(=O)Nc2ccccc2)C(c2ccc(C(C)C)cc2)N2C(=O)CSC2=N1 (stereo unspecified)	-51*	5	i	i	?	-4%
CC[n+]1c(/C=C2\Sc3ccccc3N2C)ccc2cccc(C)c21	-6	13	16µM*	0.46µM*	-6%	-10%
CC(=O)c1ccc(NC(=O)CN2CCN(CC(=O)Nc3ccc(C(C)=O)cc3)CC2)cc1	9	4	i	i	3%	-10%
CC(=O)CSc1ncnc2sc3c(c12)CCCC3	6	-8	i	i	6%	-15%
Cc1cc(C)c(CSc2nnc(C)n3c2cc2occc23)c(C)c1	nt	12	i	i	nt	nt
Cc1cccc2cc(/C=N/NC(=O)c3ccncc3)c(Cl)nc12	25	0	i	i	-1%	-32%
COc1cc(OC)c(NC(=O)C2=C(C)C(=O)OC23CCCCCC3)cc1Cl	nt	7	i	i	nt	nt
SMILES	D3 antag	D3 ag	KB-V1 MDR tox	KB-3-1 tox	MCF10A rerep	SW480 rereplic
Cc1cc2cc(C(c3nnnn3Cc3ccccc3)N3CCc4ccccc43)c(=O)[nH]c2cc1C (stereo unspecified)	13	-3	8.2µM*	i	7%	?
Cc1ccc(S(=O)(=O)N2CCOCC2)cc1C(=O)OCC(=O)NCCc1ccccc1	11	-3	i	i	-2%	-4%
Cc1cccc(OCCNC(=O)CCNS(=O)(=O)c2ccc3ccccc3c2)c1	5	7	18µM*	i	14%	-1%
O=C1CC(Cc2ccc(Cl)cc2)C(=O)N1c1ccncc1 (stereo unspecified)	22	-5	i	i	-3%	0%
COc1ccc2c(c1OC)C(=O)N1c3ccccc3C(=O)N(c3ccccc3F)C21 (stereo unspecified)	-10	-3	5.8µM*	i	?	-5%[9.22 µM]
COc1ccccc1N1C(=O)c2ccc(C(=O)Nc3ccccc3O)cc2C1=O	-6	4	i	i	-8%	-13%
Cc1cccc(C(=O)NCC(c2cccs2)N2CCOCC2)c1 (stereo unspecified)	-58*	-8	i	i	?	?
CCCCCc1ccc(OCCCC[n+]2ccccc2)c(CCCCC)c1	-10	0	?	?	23µM*	?
COc1ccc(-n2nc([N+](=O)[O-])c(=NCc3ccc4c(c3)OCO4)n2O)cc1	12	-2	21µM*	i	-2%	-1%
COc1ccc(CCNC(=S)N2CCC(C(=O)c3ccc(F)cc3)CC2)cc1OC	9	2	4.1µM*	?	-1%	-15%
Cc1cc(C)nc(Sc2ccc3nnc(C(F)(F)C(F)(F)C(F)(F)F)n3n2)n1	-6	1	i	i	?	15µM*
Cc1ccc(NC(=O)CCc2ccc(C)o2)c(C)c1	4	-1	?	?	2%	10%
CCOc1ccccc1CNC(=O)CCCn1nc(C)c2sc3ccccc3c2c1=O	nt	-3	i	i	nt	nt
O=C(NCCN1CCOCC1)c1ccc2c(c1)N(Cc1ccccc1F)C(=O)CS2	11	0	i	i	5%	0%
COC(=O)c1ccc(/C=N/NC(=S)NC(C)C)cc1	4	10	i	i	?	16µM*
CCC(=O)N1c2ccccc2CC1C(=O)NCc1cccc(OC)c1OC (stereo unspecified)	nt	-8	i	i	nt	nt
CCn1c(NC(=O)c2ccc(C)cc2)c2ccccc2nc1=O	35	-2	12µM*	i	7%	-2%
COC(=O)c1[nH]c2ccccc2c1NC(=O)CNC1CCCCC1	9	3	18µM*	i	?	-2%

Compound activity: PubChem BioAssay, National Center for Advancing Translational Sciences (NCATS)
